Among all 52,000 compounds or so, about 4,300 (8.3%) were called active. Cut-off read from the data, not from the text of the source: active = survival mostly below about 52% (no sharp cut-off); inactive = mostly above about 56%. The sample as a whole holds a higher share of actives than the screen did.
The compounds below were run on DeltatarO mutant (assay: growth inhibition of S. aureus wild type versus tarO mutant, primary screen, teichoic acid synthesis inhibitors, RN4220, OD600 (AID 463173)). Details: OD600, 18 h, active compounds read low, screened at 18.75 µg/mL (by protocol).
With Cc1ccc(Cn2c(=O)n(Cc3ccccc3Cl)c(=O)c3cccnc32)cc1 the survival was 69% (inactive). Cc1nc2nc(NC(=O)c3ccc(Cl)cc3)[nH]n2c(=O)c1Cc1ccccc1 was tested, and the survival was 105% (inactive). With Cc1ccc(CNC(=O)c2ccc(N3Cc4ccccc4Oc4ncccc43)s2)cc1 the survival was 81% (inactive). In the case of CCOc1ccccc1CNC(=O)c1cccn1-c1nnc(N2CCCC2)s1, the survival is reported as 102% (inactive). In the case of CCN(CC)CCNC(=O)c1cc(-c2ccc(Br)s2)nc2ccccc12, the survival is reported as 28% (active). Cc1ccc(Nc2c(-c3ccc(N(C)C)cc3)nc3ccccn23)cc1 was tested, and the survival was 131% (inactive). For Cc1ccc(N2C(=O)C(CC(=O)Nc3ccc(F)cc3)N(CCC3=CCCCC3)C2=O)cc1 (stereo not drawn), the survival was 55% (active). With CCOc1ccccc1NC(=O)CSc1c2c(nc3ccc(Cl)cc13)CCCC2 the survival was 45% (active). With Cc1cc2oc(C(=O)N(Cc3ccc(Cl)cc3)Cc3ccco3)c(C)c2cc1Cl the survival was 64% (inactive). For Cc1ccc(CNC(=O)Cn2ncc3c([nH]c4ccc(C)cc43)c2=O)cc1, the survival was 88% (inactive). For CCOC(=O)c1cc2c(=O)n3ccccc3nc2n(C(C)C)c1=NC(=O)c1c(-c2c(F)cccc2Cl)noc1C, the survival was 151% (inactive). CN1CCN(C(=O)c2cnn(-c3cccc(Cl)c3)c2C2CCN(C(=O)OC(C)(C)C)CC2)CC1 was tested, and the survival was 95% (inactive). COc1ccc(C(=O)Nc2nnc(S(=O)(=O)N3CCN(c4ccc(F)cc4)CC3)s2)cc1 was tested, and the survival was 56% (inactive). For CCc1ccc(NC(=O)CC2C(=O)NCCN2C(=O)c2ccccc2OC)cc1 (stereo not drawn), the survival was 109% (inactive). With CC(C)OC(=O)c1ccc(Cn2nnc3sc4c(c3c2=O)CCCC4)cc1 the survival was 20% (active). CCOC(=O)Cn1c(=O)oc2cc(S(=O)(=O)NC(C)c3ccccc3)ccc21 (stereo not drawn) was tested, and the survival was 66% (inactive). In the case of CCOc1ccc(NC(=O)c2ncn(-c3ccccc3)n2)cc1, the survival is reported as 83% (inactive). Cc1ccccc1OCC(=O)Nc1ccc(-c2nc3ncccc3o2)cc1 was tested, and the survival was 60% (inactive). In the case of CC(=O)N1CCCc2cc(S(=O)(=O)N3CCC(C(=O)Nc4cccc(Cl)c4C)CC3)ccc21, the survival is reported as 74% (inactive). Cc1ccccc1C(=O)Nc1ccc(S(=O)(=O)N2CCC(c3nc4ccccc4s3)CC2)cc1 was tested, and the survival was 40% (active). For CC(C)Oc1ccc(C(=O)N(Cc2ccc(N(C)C)cc2)C2CCS(=O)(=O)C2)cc1 (stereo not drawn), the survival was 54% (inactive). Cc1ccc2ncc(C(=O)Nc3cccc(C(F)(F)F)c3)c(=O)n2c1 was tested, and the survival was 122% (inactive). In the case of COc1cccc(N2CCN(C(=O)c3ccc4nc(N5CCC(C)CC5)sc4c3)CC2)c1, the survival is reported as 62% (inactive). COc1cccc(Cc2nc3ccccc3nc2SCC(=O)Nc2cccc(C)c2)c1 was tested, and the survival was 94% (inactive). For Cc1ccc2nc(COc3ccccc3NC(=O)c3ccc(F)cc3)cc(=O)n2c1, the survival was 20% (active). In the case of COC(=O)c1ccccc1NC(=O)c1cc(=O)c2ccc(C)c(C)c2o1, the survival is reported as 72% (inactive). For COC(=O)Cn1c(O)c(N=NC(=O)C2COc3ccccc3O2)c2ccccc21 (stereo not drawn), the survival was 69% (inactive). In the case of Cc1ccc(-c2noc(CSc3nnc(C)n3-c3ccc(C)cc3)n2)cc1, the survival is reported as 101% (inactive).
